Records with an inconclusive call do not appear. Values without a mark were called inactive. The source made the active and inactive calls. Calls follow the shape of the dose curve; as a rule, active = well fitted inhibition curve with a large enough effect in the repeat runs; inconclusive = weak or mixed curves; inactive = flat fitted curve, though single readings scatter.
Experiment: qHTS assay to identify small molecule HDAC inhibitors (AID 1259364); also: nearly all actives have a fitted effect of over 45% in size; as to activity change, negative = inhibition: top concentration of the series differs between compounds
Conditions: HCT-116 HDAC-Glo I/II luminescence, 2 h; series mostly up to 92.4 µM; activity change, negative = inhibition: at the top concentration
Source text: U.S. Tox21 Program National Center for Advancing Translational Sciences [NCATS] NIH Chemical Genomics Center [NCGC] U.S. Environmental Protection Agency [EPA] National Institutes of Environmental Health Sciences [NIEHS] National Toxicology Program [NTP] U.S. Food and Drug Administration [FDA] Tox21 Assay Overview: Histone deacetylases (HDACs) are a group of epigenetic enzymes that regulate gene expression by histone deacetylation. HDACs are capable of introducing epigenetic modifications and such aberrations contribute to the onset and progression of several human diseases, thus making HDACs a popular therapeutic target. For identifying endogenous class I/II HDAC inhibitors a homogenous, luminogenic HDAC I/II cell based assay was used to measure the relative activity of class I and II HDACs from cells. Wild type HCT-116 cells were used to screen Tox21 libraries for identifying class I/II HDAC inhibitors.
Tox21 Assay Protocol Summary: HCT-116 cells were dispensed at 1,500 per well in 5uL of culture medium into white solid bottom 1536-well plates (Greiner Bio-One, Monroe, NC) using a Multidrop Combi (Thermo Scientific, Waltham, MA) dispenser. The assay plates were incubated at 37 C and 5% CO2 for an overnight, and then 23nL of compounds dissolved in DMSO and positive control were transferred using a Pintool station (Wako, San Diego, CA). The assay plates were incubated at 37C and 5% CO2 for 2hr. After compound treatment, 4uL of HDAC-Glo reagent (Promega Corporation, Madison, WI) was added to each well of the assay plates using Flying Reagent Dispenser (FRD, Aurora Discovery, San Diego, CA) and incubated the assay plates at room temperature for 30min. The luminescence signal was quantified using a ViewLux plate reader (Perkin Elmer, Shelton, CT).
% is scaled to controls: 0 for no effect and ±100 for the full control effect; potency is read from the fitted curve at half-maximal effect.

SMILES	activity change, negative = inhibition	Potency
CCn1cc(C(=O)O)c(=O)c2cnc(N3CCNCC3)nc21	2.47% [at 42.5 µM]	–
CCC(C)c1cc(C(C)(C)C)c(O)c(C(C)(C)C)c1 (stereo not given)	3.26%	–
CN1CCC(N(Cc2cccs2)c2ccccc2)CC1	-1.22% [at 42.5 µM]	–
COc1ccc(C)cc1[N+](=O)[O-]	-7.6%	–
COc1ccc(C(=O)c2ccc(OC)cc2O)c(O)c1	–	30.9 µM (active)
CO[C@@H]1[C@H](OC(=O)/C=C/C=C/C=C/C=C/C(=O)O)CC[C@]2(CO2)[C@H]1[C@@]1(C)O[C@@H]1CC=C(C)C	-3.19%	–
C1CCCNCCC1	0.0537%	–
CCC(Cl)CCC(Cl)C(Cl)CC(Cl)C(Cl)C(Cl)CCl (stereo not given)	-0.939%	–
O=C(O)c1ccco1	1.41%	–
Cc1ccc(C(C)OC(=O)C2(C)CCC(C(=O)O)C2(C)C)cc1 (stereo not given)	3% [at 42.5 µM]	–
NC(=O)C(c1ccccc1)(c1ccccc1)[C@@H]1CCN(CCc2ccc3c(c2)CCO3)C1	-0.204% [at 42.5 µM]	–
COc1ccc(C(=O)N2CCN(CC(=O)N3CCOCC3)CC2)cc1	0.264% [at 42.5 µM]	–
COc1cc(Cl)c(OC)cc1N	-4.85%	–
C#C[C@]1(O)CC[C@H]2[C@@H]3CCc4cc(OC5CCCC5)ccc4[C@H]3CC[C@@]21C	-1.08% [at 42.5 µM]	–
CN(C)CCN(Cc1ccsc1)c1ccccn1	-1.48% [at 42.5 µM]	–
CC(=O)c1ccc2c(c1)N(CCCN1CCC(CCO)CC1)c1ccccc1S2	-26.3% [at 42.5 µM]	–
CCOC(=O)C(O)c1ccccc1 (stereo not given)	1.44% [at 42.5 µM]	–
CCCCCCCCCCCCCCOS(=O)(=O)O	-1.67%	–
COc1ccc(S(=O)(=O)N2C(=O)[C@@](c3ccccc3OC)(N3C[C@H](O)C[C@H]3C(=O)N(C)C)c3cc(Cl)ccc32)c(OC)c1	-4.84%	–
CCCCCCCCCc1ccc(OCCOCCO)cc1	-2.93% [at 42.5 µM]	–

SMILES	activity change, negative = inhibition	Potency
Cc1c(N)cccc1[N+](=O)[O-]	0.554%	–
C=C(C)C(=O)OCCOCC	-0.792%	–
C#Cc1cccc(Nc2ncnc3cc(OCCOC)c(OCCOC)cc23)c1	-20.9% [at 42.5 µM]	–
c1cc(CCCc2ccncc2)ccn1	-4.08%	–
CCN(CC)c1ccc2c(-c3ccccc3C(=O)O)c3ccc(=[N+](CC)CC)cc-3oc2c1	-11.4%	–
NCC(=O)CCC(=O)O	-2.28% [at 42.5 µM]	–
CC1(c2ccccc2)OC(C(=O)O)=CC1=O (stereo not given)	4.8% [at 42.5 µM]	–
Cc1[nH]c(C)c(Cl)c(=O)c1Cl	7.15% [at 19 µM]	–
CN(C)C(=O)NC1(c2ccccc2)CCN(CC[C@@]2(c3ccc(F)c(F)c3)CN(C(=O)c3ccccc3)CCO2)CC1	-0.846%	–
CCN(CC)CCNc1ccc(CNC=O)c2sc3ccc(OC)cc3c(=O)c12	-6.78%	–
O=S(c1cc(Cl)cc(Cl)c1O)c1cc(Cl)cc(Cl)c1O	-8.88% [at 42.5 µM]	–
CCNc1cc(O)ccc1C	1.39%	–
O[C@@H](COc1cccc2ncccc12)CN1CCN(C2c3ccccc3[C@@H]3[C@H](c4ccccc42)C3(F)F)CC1 (stereo not given in full)	-19.4% [at 42.5 µM]	–
CCOc1ccc(N=Nc2ccc(/C=C/c3ccc(N=Nc4ccc(OCC)cc4)cc3S(=O)(=O)O)c(S(=O)(=O)O)c2)cc1	-0.804%	–
CC(C)(C)Cl	-13.4%	–
C=CC(=O)OCCOCCOC(=O)C=C	-16.7%	–
NCCCN1CCOCC1	0.895%	–
Nc1cccc([N+](=O)[O-])c1	0.374%	–
C=C1C(=C/C=C2\CCC[C@]3(C)[C@@H]([C@H](C)/C=C/[C@@H](O)C4CC4)CC[C@@H]23)C[C@@H](O)C[C@@H]1O	-2.73% [at 42.5 µM]	–
COC(C)(C)CCO	4.51%	–

— PubChem BioAssay (Tox21)
